Reference: ChEMBL document CHEMBL3988442, “University of Dundee, Small-Polar-MMV Screening Library” (2021)
For some assays here: Potency and affinity values are given separately.

Assays:
Set-up in all cases: scale not given: direction of the effect not stated beside the values
[1] = molecular target: Protein translocase subunit SecA (Escherichia coli (strain K12)) (UniProt P10408); assay: Assay to Identify E. coli SecA ATPase Inhibitors; assay type: functional; details: 30 µM
[2] = molecular target: T1, Ubiquitin-activating enzyme e1, putative (Leishmania donovani (strain BPK282A1)) (UniProt E9BSI1); assay: Leishmania donovani Ubiquitin Activating Enzyme (LdE1); assay type: functional; details: 30 µM
T1 sequence (whole entry): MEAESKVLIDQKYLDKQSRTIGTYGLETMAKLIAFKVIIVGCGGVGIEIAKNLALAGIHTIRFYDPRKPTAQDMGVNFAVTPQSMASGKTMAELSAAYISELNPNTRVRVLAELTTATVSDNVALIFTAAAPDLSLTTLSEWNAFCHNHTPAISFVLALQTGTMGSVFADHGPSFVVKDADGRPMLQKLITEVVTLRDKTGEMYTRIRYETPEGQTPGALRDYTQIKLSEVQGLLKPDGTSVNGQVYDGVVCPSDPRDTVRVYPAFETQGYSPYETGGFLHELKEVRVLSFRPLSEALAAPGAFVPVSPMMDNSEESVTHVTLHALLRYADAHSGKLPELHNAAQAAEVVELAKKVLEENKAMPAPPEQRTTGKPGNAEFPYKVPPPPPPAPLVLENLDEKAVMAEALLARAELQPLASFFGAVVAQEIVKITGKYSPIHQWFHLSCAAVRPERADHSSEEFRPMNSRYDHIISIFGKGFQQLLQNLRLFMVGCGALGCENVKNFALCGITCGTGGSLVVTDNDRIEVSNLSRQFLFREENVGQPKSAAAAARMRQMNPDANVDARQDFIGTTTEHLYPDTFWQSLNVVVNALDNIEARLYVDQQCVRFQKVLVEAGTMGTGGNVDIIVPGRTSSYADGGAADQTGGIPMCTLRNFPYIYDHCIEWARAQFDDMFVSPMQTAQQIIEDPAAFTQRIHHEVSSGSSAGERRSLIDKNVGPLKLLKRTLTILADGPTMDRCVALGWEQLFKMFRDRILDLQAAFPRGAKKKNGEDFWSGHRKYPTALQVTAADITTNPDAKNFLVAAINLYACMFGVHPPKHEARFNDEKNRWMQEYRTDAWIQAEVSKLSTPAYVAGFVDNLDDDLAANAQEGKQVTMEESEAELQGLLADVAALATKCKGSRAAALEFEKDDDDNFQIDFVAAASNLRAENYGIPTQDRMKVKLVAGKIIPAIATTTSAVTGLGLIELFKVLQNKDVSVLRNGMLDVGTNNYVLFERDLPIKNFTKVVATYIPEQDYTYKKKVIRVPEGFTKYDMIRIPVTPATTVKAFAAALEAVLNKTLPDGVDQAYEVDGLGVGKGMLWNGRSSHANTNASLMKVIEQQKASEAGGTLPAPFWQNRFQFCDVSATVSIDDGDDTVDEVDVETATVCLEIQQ

[3] = molecular target: Sialic acid-binding Ig-like lectin 9 (Homo sapiens) (UniProt Q9Y336); assay: Hs-Siglec9 ALPHAscreen SOP 20170721; details: 10 µM
[4] = tested on: Trypanosoma cruzi; assay: Trypanosoma cruzi phosphomannomutase and mannose-1-phosphate guanylyltransferase assay; assay type: functional; details: 10 µM
[5] = molecular target: T2, Arginase-2, mitochondrial (Homo sapiens) (UniProt P78540); assay: in vitro enzyme assay to detect the production of urea directly proportional to the activity of Arginase II; assay type: functional; details: 33.3 µM; also: in the data most compounds retested in dose-response had high values
T2 sequence (whole entry): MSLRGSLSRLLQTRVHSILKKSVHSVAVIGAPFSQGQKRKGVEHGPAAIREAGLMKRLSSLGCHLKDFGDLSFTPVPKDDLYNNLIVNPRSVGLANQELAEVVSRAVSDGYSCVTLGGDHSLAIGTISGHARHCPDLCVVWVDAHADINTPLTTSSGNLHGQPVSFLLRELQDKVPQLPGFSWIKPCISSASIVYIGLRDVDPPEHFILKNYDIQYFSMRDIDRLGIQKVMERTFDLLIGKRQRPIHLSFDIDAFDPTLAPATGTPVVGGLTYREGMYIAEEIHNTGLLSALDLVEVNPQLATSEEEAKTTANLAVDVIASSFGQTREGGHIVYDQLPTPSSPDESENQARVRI

[6] = molecular target: T3, Proteasome subunit beta (Trypanosoma cruzi) (UniProt O96673); assay: Trypanosoma cruzi proteasome chymotrypsin-like activity (TcProtChymo) assay.; also: in the data most compounds retested in dose-response had high values; assay type: functional; details: 9.37 µM
T3 sequence (whole entry): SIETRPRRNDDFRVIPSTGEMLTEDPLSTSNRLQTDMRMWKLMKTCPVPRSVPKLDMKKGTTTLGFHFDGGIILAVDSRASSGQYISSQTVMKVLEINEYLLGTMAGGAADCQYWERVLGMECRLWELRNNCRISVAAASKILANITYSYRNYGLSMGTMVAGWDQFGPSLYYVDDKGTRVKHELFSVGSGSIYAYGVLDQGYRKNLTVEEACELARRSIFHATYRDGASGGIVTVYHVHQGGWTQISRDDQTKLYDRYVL

[7] = organism: Homo sapiens; assay: To identify inhibition of the IFN signalling (Jak-Stat) pathway via expression of an eGFP reporter gene under the control of an IFN-stimulated response element (ISRE) containing MxA promoter.; assay type: functional; details: 30 µM
[8] = molecular target: T4, Tyrosyl-tRNA synthetase, putative (Trypanosoma cruzi (strain CL Brener)) (UniProt Q4DSP6); assay: Trypanosoma cruzi tyrosyl tRNA synthetase (TcYRS) _High Tyrosine SOP; assay type: functional; details: 30 µM; also: in the data most compounds retested in dose-response had high values
T4 sequence (whole entry): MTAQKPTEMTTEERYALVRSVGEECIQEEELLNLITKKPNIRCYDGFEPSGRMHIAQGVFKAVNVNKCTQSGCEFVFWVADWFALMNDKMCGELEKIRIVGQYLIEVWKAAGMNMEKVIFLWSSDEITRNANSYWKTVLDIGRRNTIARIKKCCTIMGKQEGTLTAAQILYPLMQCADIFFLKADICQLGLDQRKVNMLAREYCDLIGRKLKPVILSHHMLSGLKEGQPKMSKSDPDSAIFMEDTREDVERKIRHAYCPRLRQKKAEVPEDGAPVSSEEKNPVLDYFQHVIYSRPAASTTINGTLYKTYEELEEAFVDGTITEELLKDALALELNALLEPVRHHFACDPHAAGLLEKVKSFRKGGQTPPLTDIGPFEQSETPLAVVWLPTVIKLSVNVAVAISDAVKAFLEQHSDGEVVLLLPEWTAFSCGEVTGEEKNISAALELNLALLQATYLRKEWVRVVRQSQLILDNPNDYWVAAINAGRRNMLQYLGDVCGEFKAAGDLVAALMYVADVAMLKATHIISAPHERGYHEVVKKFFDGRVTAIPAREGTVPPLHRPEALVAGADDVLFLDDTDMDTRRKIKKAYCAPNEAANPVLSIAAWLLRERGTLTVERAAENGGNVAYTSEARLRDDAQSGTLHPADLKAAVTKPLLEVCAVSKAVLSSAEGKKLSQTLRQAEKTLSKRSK

[9] = molecular target: T4, Tyrosyl-tRNA synthetase, putative (Trypanosoma cruzi (strain CL Brener)); assay: Trypanosoma cruzi tyrosyl tRNA synthetase (TcYRS) SOP; assay type: functional; details: 30 µM
[10] = molecular target: Chromo domain-containing protein 1 (Saccharomyces cerevisiae (strain ATCC 204508 / S288c) (Baker's yeast)) (UniProt P32657); assay: ScCHD-1 Enzyme Inhibition Assay; assay type: functional; details: 30 µM; also: in the data most compounds retested in dose-response had high values
Sequence of Chromo domain-containing protein 1 (Saccharomyces cerevisiae (strain ATCC 204508 / S288c) (Baker's yeast)) (P32657 whole entry, the tested form may be a part): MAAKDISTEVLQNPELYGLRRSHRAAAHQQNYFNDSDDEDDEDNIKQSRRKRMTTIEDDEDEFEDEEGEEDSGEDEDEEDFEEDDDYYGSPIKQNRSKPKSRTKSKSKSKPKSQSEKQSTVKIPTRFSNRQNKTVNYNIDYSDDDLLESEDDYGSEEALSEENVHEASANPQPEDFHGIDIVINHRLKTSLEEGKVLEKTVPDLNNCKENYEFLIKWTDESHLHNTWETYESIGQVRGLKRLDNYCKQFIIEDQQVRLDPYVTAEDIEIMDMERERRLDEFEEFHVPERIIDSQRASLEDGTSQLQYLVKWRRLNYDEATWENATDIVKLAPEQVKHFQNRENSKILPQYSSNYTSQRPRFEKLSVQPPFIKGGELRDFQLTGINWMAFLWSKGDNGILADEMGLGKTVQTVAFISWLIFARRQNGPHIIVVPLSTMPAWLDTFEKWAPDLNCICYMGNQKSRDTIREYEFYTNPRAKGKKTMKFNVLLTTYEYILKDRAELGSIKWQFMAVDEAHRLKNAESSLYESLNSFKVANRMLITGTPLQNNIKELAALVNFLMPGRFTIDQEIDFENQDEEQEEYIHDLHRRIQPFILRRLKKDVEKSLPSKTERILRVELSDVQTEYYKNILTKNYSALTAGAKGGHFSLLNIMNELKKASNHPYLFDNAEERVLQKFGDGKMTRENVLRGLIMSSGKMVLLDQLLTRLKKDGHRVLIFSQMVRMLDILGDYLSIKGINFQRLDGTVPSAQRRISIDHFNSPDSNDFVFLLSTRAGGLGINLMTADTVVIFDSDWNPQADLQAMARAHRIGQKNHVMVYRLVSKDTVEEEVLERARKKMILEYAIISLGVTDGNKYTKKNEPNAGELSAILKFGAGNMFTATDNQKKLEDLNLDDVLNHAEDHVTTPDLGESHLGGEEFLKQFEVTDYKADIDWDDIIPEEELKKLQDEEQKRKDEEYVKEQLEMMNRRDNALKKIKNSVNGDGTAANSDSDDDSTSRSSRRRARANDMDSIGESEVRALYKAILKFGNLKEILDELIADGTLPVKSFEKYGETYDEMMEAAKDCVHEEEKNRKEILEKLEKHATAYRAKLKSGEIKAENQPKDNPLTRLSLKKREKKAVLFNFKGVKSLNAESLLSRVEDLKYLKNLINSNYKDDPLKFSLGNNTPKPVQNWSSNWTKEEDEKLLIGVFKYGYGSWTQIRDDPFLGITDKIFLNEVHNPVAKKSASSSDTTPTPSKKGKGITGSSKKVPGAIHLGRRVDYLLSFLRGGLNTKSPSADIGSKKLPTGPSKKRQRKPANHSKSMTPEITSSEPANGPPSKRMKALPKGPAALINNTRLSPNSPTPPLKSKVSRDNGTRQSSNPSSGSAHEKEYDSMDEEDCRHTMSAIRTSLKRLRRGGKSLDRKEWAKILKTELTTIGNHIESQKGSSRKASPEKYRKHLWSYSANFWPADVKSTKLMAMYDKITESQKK

Sequence of Sialic acid-binding Ig-like lectin 9 (Homo sapiens) (Q9Y336 whole entry): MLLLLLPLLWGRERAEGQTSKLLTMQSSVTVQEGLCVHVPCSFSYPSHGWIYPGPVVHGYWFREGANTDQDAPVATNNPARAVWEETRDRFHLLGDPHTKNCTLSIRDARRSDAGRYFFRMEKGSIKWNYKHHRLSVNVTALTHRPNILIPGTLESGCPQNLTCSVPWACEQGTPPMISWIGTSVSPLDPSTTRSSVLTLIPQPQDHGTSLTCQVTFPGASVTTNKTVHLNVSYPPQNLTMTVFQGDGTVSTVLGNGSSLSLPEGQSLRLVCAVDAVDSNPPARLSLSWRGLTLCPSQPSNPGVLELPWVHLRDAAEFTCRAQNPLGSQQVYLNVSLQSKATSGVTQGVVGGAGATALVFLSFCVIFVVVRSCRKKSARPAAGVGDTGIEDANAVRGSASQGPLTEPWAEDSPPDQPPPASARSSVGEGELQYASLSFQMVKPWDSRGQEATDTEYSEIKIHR
Sequence of Protein translocase subunit SecA (Escherichia coli (strain K12)) (P10408 whole entry): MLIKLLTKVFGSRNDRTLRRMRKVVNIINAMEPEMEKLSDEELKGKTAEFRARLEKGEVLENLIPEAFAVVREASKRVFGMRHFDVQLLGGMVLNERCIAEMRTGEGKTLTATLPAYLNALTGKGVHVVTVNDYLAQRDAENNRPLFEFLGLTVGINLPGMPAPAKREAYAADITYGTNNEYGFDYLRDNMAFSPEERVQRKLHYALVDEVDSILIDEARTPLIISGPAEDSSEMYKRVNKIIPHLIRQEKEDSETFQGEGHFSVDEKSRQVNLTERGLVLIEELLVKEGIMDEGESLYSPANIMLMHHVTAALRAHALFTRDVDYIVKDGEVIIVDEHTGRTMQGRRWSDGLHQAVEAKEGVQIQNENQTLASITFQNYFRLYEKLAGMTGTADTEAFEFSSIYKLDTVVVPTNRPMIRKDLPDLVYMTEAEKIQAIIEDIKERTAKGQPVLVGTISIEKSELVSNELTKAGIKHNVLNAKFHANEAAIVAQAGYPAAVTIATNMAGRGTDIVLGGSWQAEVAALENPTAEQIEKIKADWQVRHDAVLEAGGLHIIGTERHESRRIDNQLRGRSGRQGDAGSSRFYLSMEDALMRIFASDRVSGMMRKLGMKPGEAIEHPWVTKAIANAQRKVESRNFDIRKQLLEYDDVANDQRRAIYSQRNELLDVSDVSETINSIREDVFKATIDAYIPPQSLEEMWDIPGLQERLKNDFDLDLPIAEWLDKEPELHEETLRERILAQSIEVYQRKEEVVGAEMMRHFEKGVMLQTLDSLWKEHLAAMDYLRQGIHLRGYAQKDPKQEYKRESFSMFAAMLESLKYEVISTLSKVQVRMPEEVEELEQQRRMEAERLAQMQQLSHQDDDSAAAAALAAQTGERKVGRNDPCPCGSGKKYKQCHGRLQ

| SMILES | Percent Effect [1] [%] | Percent Effect [2] [%] | Percent Effect [3] [%] | Percent Effect [4] [%] | Percent Effect [5] [%] | Percent Effect [6] [%] | Percent Effect [7] [%] | Percent Effect [8] [%] | Percent Effect [9] [%] | Percent Effect [10] [%] |
| --- | --- | --- | --- | --- | --- | --- | --- | --- | --- | --- |
| CC1CN(c2ccc(CNC(=O)c3ccn(C)c(=O)c3)cn2)CCO1 (stereo not given) | -4.46 | 16 | 0.777 | 1.61 | 5.32 | 7.72 | 6.29 | 3.68 | 15.4 | -8.09 |
| COCc1ncc(CN2CCC(Oc3ccccc3OC)CC2)cn1 | -4.09 | 2.7 | 1.93 | -3.59 | 3.85 | 9.59 | 1.55 | 5.85 | 14.6 | -3.8 |
| CCS(=O)(=O)N1C[C@@H](OCc2cccnc2)[C@H]2OCCC[C@H]21 | -10.2 | 1.3 | 6.61 | -4.58 | -3.64 | 7.68 | 9 | 4.74 | 7.69 | 0.0373 |
| COc1cc(S(=O)(=O)N2CCCc3ccccc32)cc(C(=O)O)c1OC | -5.67 | 0 | 10.6 | -0.201 | -3.99 | 7.38 | 9.13 | 0.526 | 7.69 | -5.31 |
| O=C1CCCN1Cc1nnc2n1CCN(Cc1ccoc1)CC2 | -6.7 | 9.09 | -2.11 | -3.94 | 1.83 | 0.601 | 26.1 | -1.93 | -2.5 | -3.88 |
| Cc1ccccc1CN(C)Cc1nc2c(cnn2C)c(=O)[nH]1 | -0.754 | 10.3 | -3.07 | 1.41 | -0.82 | 16.8 | 7.6 | 8.13 | 18.1 | -3.59 |
| Cc1nn(C)c(N(C)C)c1CNCc1ccc(OCC(N)=O)cc1 | -3.65 | 8 | 0.758 | -2.61 | -1.33 | 13.2 | -6 | 5.79 | 7.69 | -13.9 |
| Cc1cc(-c2cnn(CCNC(=O)C3CC3)c2C2CC2)on1 | -4.16 | 4 | -5.41 | -1.77 | -1.77 | 5.91 | 17.8 | -3.17 | 0 | -25.2 |
| c1ccc(-c2nc(CN3CCOC(Cn4cccn4)C3)no2)cc1 (stereo not given) | -2.84 | 2.67 | -2.67 | -3.01 | 4.43 | 7.38 | 4.88 | 5.79 | 12.8 | -6.08 |
| Cn1cccc1-c1cc(C(=O)N2CC(c3cccnc3)C2)[nH]n1 | -12.9 | 2.7 | 4.47 | -2.81 | 1.05 | 5.65 | 32.9 | -1.6 | 0 | 0.144 |
| CCOc1ccc(CN2CCN(C(=O)c3ccc(C)n3C)CC2)cc1 | -2.75 | 5.33 | 3.18 | 1.41 | -4.43 | 12.1 | 8.63 | 6.84 | 15.4 | -10.5 |
| CN1CCOC(CNC(=O)Cc2ccccc2F)C1 (stereo not given) | -1.65 | 15.4 | -3.95 | 3.47 | 4.1 | 8.11 | -18.4 | 7.18 | 25.3 | -5.49 |
| c1ccc2cc(OCCN3CCn4c(nnc4C4CC4)C3)ccc2c1 | -5.63 | -18.7 | -1.64 | 1.61 | -5.32 | 4.33 | -7.36 | 1.58 | -10.3 | -10.9 |
| CN1CCN(c2cc(CNC(=O)c3ccc(=O)n(C)c3)ccn2)CC1 | -2.29 | 20.5 | -8.46 | 7.04 | 2.87 | 13.9 | 13.3 | -0.478 | 22.9 | -8.95 |
| COCCNC(=O)c1cc(S(=O)(=O)N2CCCCC2)cs1 | -1.54 | 0 | -4.58 | -1.07 | 1.05 | 14.6 | 19.3 | 0.532 | 2.44 | 2.87 |
| CCn1ccnc1CN1CCCN(C(=O)c2cccn2C)CC1 | -5.36 | 12.8 | -19.1 | 14 | -2.46 | 8.79 | 4.83 | 2.39 | 20.5 | 31.3 |
| CC(NCc1c(C(C)C)nn(C)c1N1CCOCC1)C(N)=O (stereo not given) | -5.06 | 7.69 | -15.9 | -3.66 | -1.23 | 14.8 | 16.4 | 0.478 | 8.43 | -6.18 |
| CS(=O)(=O)c1ccc(NC(=O)NCc2ccc3c(c2)CCC3)cn1 | -2.45 | 0 | -3.31 | 4.04 | -38.9 | -6.06 | 4.37 | 5.26 | 8.43 | -1.11 |
| CS(=O)(=O)c1ccccc1C(=O)NCCCN1CCc2ccccc2C1 | -5.27 | 18.7 | 2.07 | 7.03 | -0.887 | 17.1 | -1.14 | 3.68 | 15.4 | -11.6 |
| CC(c1cccc(S(N)(=O)=O)c1)N(C)CCOc1ccccc1 (stereo not given) | -0.74 | -15.6 | 10.5 | -4.48 | -5.12 | 2.1 | 14.4 | -1.96 | -2.35 | 1.25 |
| CCn1cc(NC(=O)NCc2ccc(CN3CCOCC3)cc2)cn1 | 0.918 | 13 | 16 | -7.28 | -6.35 | 10 | 24.2 | 4.9 | 11.8 | -1.62 |
| Cc1n[nH]c(C)c1C1COCCN1C(=O)c1cc(Cl)c[nH]1 (stereo not given) | -1.38 | 2.56 | 3.4 | -3.47 | 9.02 | -1.96 | 15 | -2.39 | 1.21 | 2.03 |
| CCOCC1CN(S(C)(=O)=O)Cc2cnn(CC3CCOCC3)c21 (stereo not given) | -3.9 | 1.3 | -0.726 | -5.94 | -5.26 | 10.5 | 0.606 | 3.68 | 12.8 | -2.94 |
